From PubChem BioAssay
SW480 rereplic = inducers of DNA re-replication in SW480 colon cancer cells; SW480 DNA re-replication, Hoechst DNA content imaging, 48 h; Potency, µM (doses to about 46.1 µM), inactives show at the top dose re-replication activation, actives largely listed as activators; 1.8% of 340,000 active; AID 624297; further: potency means the concentration at half of the fitted maximal effect; % of control where 0% means no effect; nearly all actives have a fitted effect of over 55% in size
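First, 250 cells per well were seeded. Next, compound or vehicle (23 nL) was pinned in, plates sat 48 hr at 37 C. Finally Hoechst was added for 40 min before fluorescence scanning.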
TDP1 cell CPT = growth inhibition of DT40 Tdp1-/-;hTDP1 cells with camptothecin (screen for TDP1 inhibitors) | 12% of 420,000 active | chicken DT40 Tdp1-/-;hTDP1 cells + 20 nM CPT, ATP luminescence, 48 h | AID 686979 | Potency, µM (titrated, usually from 46.2 µM), inactives show top-dose activity change, negative = growth inhibition, actives largely listed as inhibitors; further: potency means the concentration at half of the fitted maximal effect; on the % scale 0 is the no-effect control and ±100 the full control effect; nearly all actives have a fitted effect of over 55% in size
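Chicken DT40 Tdp1-/- cells complemented with human TDP1, 400 cells/well, exposed to compounds plus 20 nM camptothecin for at least 48 h at 37 C; viability read as ATP content by CellTiter-Glo luminescence.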
BCR signal inh = chronic active BCR signaling inhibition. 0.05% of 340,000 active. ABC-DLBCL IkBa-CBG/CBR reporter, luminescence ratio, 4 h. AID 493014. Potency, µM (doses to about 46.1 µM), for the others: at the top dose activity change, negative = inhibition, most hits filed as inhibitors; active means well fitted inhibition curve with a large enough effect in the signal ratio, with a control signal flat, not every such curve was filed as active; inconclusive means small, poorly fitted or top-dose-only effect, or effect the other way, or a change in a side signal; the % refers to the signal ratio;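 further: potency means the concentration at half of the fitted maximal effect; plate controls were basal doxycycline-induced cells for no effect and cells given 10 µM MG132 for full effect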
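Doxycycline induced both beetle luciferases in TMD8 lymphoma cells; IKK-driven degradation limits the IkappaBalpha-fused green signal, while red luminescence normalises for cell number and nonspecific effects. Compounds tested up to 46 uM, 4 hrs.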
IL1B secr inh = inhibitors of inflammasome signaling (IL-1 beta secretion); activity change, % at 57.5 µM; 4.7% of 360,000 active; THP-1 LPS/ATP IL-1B secretion, AlphaLISA, 16 h; active compounds read low; in the data active means activity change below about -50%; inconclusive means mostly about -30% to -49%; further: on the % scale 0 is the no-effect control and ±100 the full control effect
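Secreted IL-1B measured by AlphaLISA bead assay after 16 h compound exposure of THP-1 cells; compounds (final up to 57.5 uM) added 1 h before LPS (250 ng/mL) and ATP (1.25 mM) stimulation; lower signal means less secretion.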
MCF10A rereplic = DNA re-replication induction in MCF 10a cells; 2.9% of 350,000 active; MCF 10A DNA re-replication, Hoechst nuclear intensity, 48 h; AID 624296; Potency, µM (titrated, usually from 46.1 µM), for the others: at the highest dose activity, positive = re-replication, hits mostly activators; further: potency means the concentration at half of the fitted maximal effect; % of control where 0% means no effect; nearly all actives have a fitted effect of over 50% in size
DT40 TDP1 no CPT = qHTS for Inhibitors of human tyrosyl-DNA phosphodiesterase 1 (TDP1): qHTS in cells in absence of CPT | Potency, µM (doses to about 46.2 µM), without a hit: at the highest dose activity change, negative = growth inhibition, usual class: inhibitors | 15% of 420,000 active | DT40 Tdp1-/- hTDP1 cells, no CPT, ATP luminescence, 48 h; further: potency means the concentration at half of the fitted maximal effect; on the % scale 0 is the no-effect control and ±100 the full control effect; nearly all actives have a fitted effect of over 55% in size
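Chicken DT40 Tdp1-/- cells complemented with human TDP1, screened without camptothecin (DMSO vehicle only), 400 cells/well. Compounds pin-transferred, cells incubated at 37 °C for at least 48 hr. Growth read as ATP-dependent luminescence (CellTiter-Glo, 30 min at RT).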
* hit, by the source's call; i = inactive; ? = inconclusive; nt = not tested or not shown. This is a sample that favours compounds with a hit; in the whole collection about 19% have one here. Unless noted, the call rests on the fitted dose curve; in most records, active means well fitted curve in the direction sought with a large enough effect; inconclusive means small, poorly fitted or top-dose-only effect, or another doubt; inactive means no such curve, though single readings can be large; an effect the other way counts as inactive or inconclusive.

SMILES	SW480 rereplic	TDP1 cell CPT	BCR signal inh	IL1B secr inh	MCF10A rereplic	DT40 TDP1 no CPT
COc1ccc(Br)c(C=O)c1OS(=O)(=O)c1ccc(C)cc1	nt	?	nt	19	nt	?
O=C(NCCCN1CCN(c2ccccc2F)CC1)c1ccc2nc(CCc3ccccc3)oc2c1	nt	21µM*	nt	nt	nt	15µM*
COc1ccc(NC(=O)c2cc(-c3ccco3)nc3ccccc23)cn1	-24%	?	10%	6	0%	21µM*
CCOc1cc(CN2CCN(S(=O)(=O)Cc3ccccc3)CC2)ccc1OC	-3%	-19%	6%	15	11%	23µM*
COc1ccc(Nc2nc(N)c3ccccc3n2)c(OC)c1	-2%	12%	?	nt	23%	-34%
Cn1c(-c2ccc3c(c2)OCO3)cnc1NC(=O)CCC(=O)NCCc1ccccc1	3%	-11%	1%	-10	1%	-24%
CC(C)(C)c1cc(NC(=O)C2(C)CCN2C(=O)C2(c3ccccc3)CCCC2)no1 (stereo not drawn)	nt	15µM*	nt	13	nt	15µM*
C=CCN=C1N[C@@H](c2ccc(Br)cc2)C(C(=O)OC)=C(C)N1Cc1ccccc1	nt	13µM*	?	nt	nt	?
CCOc1ccc(-c2nnc(SCC(=O)c3ccc(F)cc3)n2-c2ccccc2)cc1	nt	13µM*	nt	nt	nt	?
CCCCn1nnnc1C(c1ccccc1)N1CCN(C/C=C/c2ccccc2)CC1 (stereo not drawn)	nt	?	nt	-9	nt	16µM*
CCCN(CCC)CCCNC(=S)Nc1ccc2nc(N3CCCC3)cc(C)c2c1	?	?	?	?	?	13µM*
Oc1c(Cl)cc(Cl)cc1CNc1ccccn1	-1%	6%	?	?	?	6%
Cc1ccc(CN2CCCn3nc(C(=O)NCCc4ccccc4C)cc3C2=O)cc1	nt	-30%	nt	nt	nt	?
COc1cccc(CN2CCC2(C)C(=O)Nc2cccc(Oc3ccccc3)c2)c1F (stereo not drawn)	nt	10µM*	nt	-21	nt	7.3µM*
COc1ccc(-n2c(=O)c(C)nc3cnc(N4CCNCC4)nc32)cc1	nt	1%	nt	nt	nt	-5%
COc1ccc(-c2cc(C(=O)OCC(=O)N3CCCCC3)c3ccccc3n2)cc1OC	4%	?	-15%	12	?	21µM*
C#CC[N+](C)(C)CC#Cc1ccc(C)cc1	-14%	-13%	0%	?	6%	-6%
CCCCCCN1CC(=O)N2Cc3[nH]c4ccccc4c3C[C@H]2C1=O	6%	-29%	8%	-58*	16%	?
COc1ccccc1-c1ccc(SCc2ccccc2)nn1	2%	?	?	55	?	21µM*
COc1ccc(/C=N/NC(=O)c2cccc3ccccc23)c(OC)c1OC	-14%	?	nt	6	15µM*	?
Cc1ccc(NC(=O)C(c2ccccc2)N(C)C)cc1Cl (stereo not drawn)	0%	?	?	?	4%	-13%
O=C(NCCN1CCOCC1)c1ccc(NS(=O)(=O)c2ccccc2)cc1	-14%	7%	-5%	i	-15%	8%
Cc1cnc2ncc3sccc3c2c1	6%	-4%	0%	2	-9%	-24%
Cc1ccc(S(=O)(=O)N(CC(=O)NCCSc2ccccn2)c2ccccc2F)cc1	-5%	-11%	11%	15	10%	?
COc1ccc(NS(=O)(=O)c2cccs2)cc1S(=O)(=O)N1CCOCC1	-3%	13%	-4%	16	-1%	-4%
SMILES	SW480 rereplic	TDP1 cell CPT	BCR signal inh	IL1B secr inh	MCF10A rereplic	DT40 TDP1 no CPT
Cc1ccc2nc(N(Cc3cccnc3)C(=O)c3ccco3)sc2c1	nt	-6%	1%	nt	nt	-4%
COc1ccccc1N1CCN(C(=O)c2cc3cc(Cl)ccc3[nH]2)CC1	12%	16µM*	-1%	-1	18%	18µM*
Cc1cccc(CNc2ncncc2-c2cccnc2)c1	nt	-6%	nt	nt	nt	-11%
CCC(=O)Nc1ccc2nc(SCCOc3ccc(C)cc3OC)sc2c1	nt	?	nt	nt	nt	15µM*
CCN1CCN(c2ccc(S(=O)(=O)N3CCOCC3)cc2NC(=O)CC(C)C)CC1	-25%	3%	3%	6	-1%	4%
COc1ccc(CCn2c(C)cc(C(=O)CCl)c2C)cc1OC	5.8µM*	6.5µM*	?	-100*	6.5µM*	5.2µM*
Cc1ccc(C(=O)NC(=S)Nc2ccc(-c3cc4ccccc4oc3=O)cc2)c(C)c1	-11%	?	?	-2	-5%	23µM*
CCOc1ccc(S(=O)(=O)N2CCOCC2)cc1NC(=O)CSCc1ccc(C)cc1	?	5.2µM*	-1%	25	?	4.6µM*
Cc1cccc(C)c1NC(=O)C1C(c2ccc3c(c2)OCO3)=Nc2ccccc2N1C(=O)c1cccc(C(F)(F)F)c1 (stereo not drawn)	nt	7.3µM*	nt	-57*	nt	7.3µM*
O=C(CSc1ncc(-c2ccccc2)[nH]1)Nc1cccc(Br)c1	nt	23µM*	nt	nt	nt	?
C=CCC[C@H](CCCCC)OC(=O)/C=C/[C@@H](O)[C@H](O)C[C@@H](O)CC=C	nt	18µM*	nt	-2	nt	18µM*
O=C(NCC[C@H]1CC[C@H](NS(=O)(=O)c2ccccc2F)[C@@H](CO)O1)c1ccc(F)cc1	nt	1%	nt	8	nt	-12%
Cc1cc(F)ccc1S(=O)(=O)NCC1CC2CCC1C2 (stereo not drawn)	-27%	-18%	1%	55	15%	-13%
O=C(OCc1ccccc1)N1Cc2ccnnc2CC1c1ccccc1Br (stereo not drawn)	nt	?	nt	-8	nt	?
